We go through 43 compounds from article PMC4336329 (PLoS ONE, 2015).

Screen size: about 310,000 compounds; about 2,200 (0.71%) showed an effect of 50% or more. The effect is printed as a negative number. The sample as a whole holds a higher share of strong results than the screen did.

The target in this experiment is human ether-à-go-go-related gene (hERG) potassium channel (human, UniProt Q12809). Put plainly: primary screen, population patch clamp on CHO cells stably expressing hERG; higher = less effect of the substance.
Sequence of human ether-à-go-go-related gene (hERG) potassium channel (Q12809 whole entry, looked up): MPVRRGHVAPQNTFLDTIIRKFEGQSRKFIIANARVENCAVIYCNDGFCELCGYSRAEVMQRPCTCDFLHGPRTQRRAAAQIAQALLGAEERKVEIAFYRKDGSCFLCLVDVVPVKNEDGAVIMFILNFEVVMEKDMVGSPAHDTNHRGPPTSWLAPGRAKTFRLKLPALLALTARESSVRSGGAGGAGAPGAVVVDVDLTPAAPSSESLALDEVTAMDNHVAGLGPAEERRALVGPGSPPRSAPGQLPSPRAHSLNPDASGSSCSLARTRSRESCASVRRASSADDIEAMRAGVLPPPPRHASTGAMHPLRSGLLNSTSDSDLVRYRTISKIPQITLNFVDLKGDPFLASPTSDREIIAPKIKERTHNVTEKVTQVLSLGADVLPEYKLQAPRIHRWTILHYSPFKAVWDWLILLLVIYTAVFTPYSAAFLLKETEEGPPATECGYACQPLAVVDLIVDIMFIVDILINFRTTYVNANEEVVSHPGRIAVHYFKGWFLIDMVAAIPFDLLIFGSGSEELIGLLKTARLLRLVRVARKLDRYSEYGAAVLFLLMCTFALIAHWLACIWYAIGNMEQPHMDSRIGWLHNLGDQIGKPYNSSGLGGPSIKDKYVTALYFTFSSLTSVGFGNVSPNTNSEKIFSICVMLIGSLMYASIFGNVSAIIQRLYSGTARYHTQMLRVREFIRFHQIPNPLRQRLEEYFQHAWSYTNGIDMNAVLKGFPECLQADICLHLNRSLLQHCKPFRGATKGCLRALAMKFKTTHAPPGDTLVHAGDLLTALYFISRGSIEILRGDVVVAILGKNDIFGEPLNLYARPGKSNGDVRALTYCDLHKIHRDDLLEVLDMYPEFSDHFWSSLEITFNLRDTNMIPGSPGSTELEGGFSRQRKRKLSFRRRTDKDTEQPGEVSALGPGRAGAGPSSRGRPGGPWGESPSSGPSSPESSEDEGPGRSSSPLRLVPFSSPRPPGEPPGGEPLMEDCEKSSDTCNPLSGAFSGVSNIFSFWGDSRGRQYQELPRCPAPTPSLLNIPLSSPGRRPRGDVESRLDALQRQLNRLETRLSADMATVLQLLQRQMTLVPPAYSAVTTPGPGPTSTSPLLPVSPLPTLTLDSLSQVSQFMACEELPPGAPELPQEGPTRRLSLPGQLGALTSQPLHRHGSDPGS
In the case of `COc1ccc(C)cc1Nc1nc(-c2c(C)[nH]c3ccccc23)cs1`, the “hERG current change (%, negative = inhibition) at 1uM” value came to 4.55%.

Regarding `CN(Cc1cnn(C)c1)C(=O)c1ccc(OC2CCN(CCc3ccccc3)CC2)cc1`, the “hERG current change (%, negative = inhibition) at 1uM” value is listed as -8.79%.

Consider `CCN1/C(=C\C=C\C2=[N+](CC)c3ccccc3C2(C)C)C(C)(C)c2ccccc21.[O-][Cl+3]([O-])([O-])[O-]`, for which the “hERG current change (%, negative = inhibition) at 1uM” value is recorded as -86.1%.

For `CC(C)C(NC(=O)OCc1ccccc1)C(=O)OCC(=O)NC1CC1` (stereo not shown), the “hERG current change (%, negative = inhibition) at 1uM” value is recorded as 11.3%. The figure for `C/C(=N/NC(=O)c1ccco1)c1cccc(NC(=O)c2ccc(C)o2)c1` is -8.71%; for `Cc1ccc(-n2nc(C(=O)N3CCOCC3)cc2-c2ccc(Cl)cc2)cc1` it is -87.4%.

Regarding `N=c1c(C(=O)NCC2CCCO2)cc2c(=O)n3ccccc3nc2n1Cc1ccccc1` (stereo not shown), the “hERG current change (%, negative = inhibition) at 1uM” value is recorded as -72.3%. In the case of `Cc1csc(NC(=O)C2=NN(c3ccccc3)C(=O)CC2)n1`, the “hERG current change (%, negative = inhibition) at 1uM” value was determined as 9.03%.

Take `COc1ccccc1/C=C/CN1CCC(Oc2ccc(C(=O)N3CCCCC3)cc2)CC1`: the “hERG current change (%, negative = inhibition) at 1uM” value was 7.23%. In the case of `COc1ccc2nc(C)cc(N3CCN(S(=O)(=O)c4ccccc4F)CC3)c2c1`, the “hERG current change (%, negative = inhibition) at 1uM” value is recorded as -62.2%.

With `Cc1cc(Cl)c2oc(C(=O)N3CCN(c4cccc(C)n4)CC3)c(C)c2c1`, the “hERG current change (%, negative = inhibition) at 1uM” value was determined as 14%. As to `CCOC(=O)C1(CC2CC2)CCN(Cc2cn[nH]c2-c2ccccc2)CC1`, the “hERG current change (%, negative = inhibition) at 1uM” value is listed as -65.5%. `CS(=O)(=O)O.c1ccc(-c2ccc3c(c2)c2c4n3CCN=C4CCC2)cc1`: the “hERG current change (%, negative = inhibition) at 1uM” value is listed as 2.12%. For `Cc1ccc2c(c1)c1c3n2CCN=C3CCC1.Cl`, the “hERG current change (%, negative = inhibition) at 1uM” value was -65.6%. `COc1ccc(CNCCC(c2ccccc2)c2ccc3c(c2)OCO3)cc1.Cl` (stereo not shown): the “hERG current change (%, negative = inhibition) at 1uM” value was -68.7%.

Consider `COCCCn1c(=NC(C)=O)c(C#N)cc2c(=O)n3cccc(C)c3nc21`, for which the “hERG current change (%, negative = inhibition) at 1uM” value is on record as -7.03%. The figure for `CC(C)(C)NC(=O)CSc1nccn1Cc1ccccc1` is 5.85%. For the compound `CC1CN(C(=O)CCC(=O)NCCCN2CCC(Cc3ccccc3)CC2)c2cc(Cl)ccc2O1` (stereo not shown), the “hERG current change (%, negative = inhibition) at 1uM” value was -62.2%.

For the compound `Cc1[nH]c2ccc(Br)cc2c(=S)c1C/C=C/Cl`, the “hERG current change (%, negative = inhibition) at 1uM” value came out at 5.3%. Consider `CCC(=O)c1ccc(OCC(O)CNCCc2ccc(Cl)cc2)cc1` (stereo not shown), for which the “hERG current change (%, negative = inhibition) at 1uM” value is listed as -69.9%. The same measure for `O=C(NCCN1CCCCCC1)c1ccc(CS(=O)(=O)c2ccc(Br)cc2)o1`: -37.9%. Take `O=C(c1cccc(C(F)(F)F)c1)C1CCCN(Cc2ncc[nH]2)C1` (stereo not shown): the “hERG current change (%, negative = inhibition) at 1uM” value was 11.1%. As for `Br.N=c1n(CCN2CCOCC2)c2ccccc2n1Cc1ccccc1Br`, the “hERG current change (%, negative = inhibition) at 1uM” value is on record as -51.7%. The same measure for `CCOC(=O)c1c(NC(=S)Nc2ccccc2)sc2c1CCN(CCc1ccccc1)C2`: 2.54%; for `Cn1c2ccccc2n2c(=O)c(=O)n(CC(=O)N3CCCc4ccccc43)nc12`: -1.27%; for `Cc1cc(OCCN2CC(C)OC(C)C2)ccc1[N+](=O)[O-].O=C(O)C(=O)O` (stereo not shown): -5.36%. The figure for `Cc1ccc(N2C(=O)N(CC(=O)Nc3ccc(C)cc3C)C(=O)C2C)cc1` (stereo not shown) is 7.69%; for `CCOC(=O)c1ccc2c(c1)n(Cc1ccccc1)c(C)[n+]2CC.[O-][Cl+3]([O-])([O-])[O-]` it is 1.03%. Turning to `O=C(O)COc1ccccc1`, the “hERG current change (%, negative = inhibition) at 1uM” value was 14.1%. The same measure for `CC(C)Oc1cccc(C(=O)C2CCCN(C(=O)CCc3cnn(C)c3)C2)c1` (stereo not shown): 10.7%; for `CC(C)=CCN1CCN(Cc2cccn2-c2nccs2)CC1CCO` (stereo not shown): -1.62%. The same measure for `COC(=O)c1ccc2nc(NC(=O)CN3C(=O)CCC3=O)sc2c1`: 14.3%; for `Cc1cc(CSc2ccccc2C(=O)O)on1`: 11.6%; for `Cc1cccc(Nc2nc(N)nc(CN3CCN(C)CC3)n2)c1`: -5.33%. The same measure for `Cc1ccc(Cl)cc1N1CCN(C(=O)Cc2cn(C)c3ccccc23)CC1`: 13.8%; for `Cc1ccc(F)cc1NC(=O)CN1CCN(Cc2ccccc2)CC1`: -16.8%; for `O=C(/C=C/c1ccc(Cl)cc1)N1CCN(c2ccccc2[N+](=O)[O-])CC1`: -33.6%. With `Cc1cccnc1CN1CCN(Cc2nc(Cc3cccc(F)c3)no2)CC1`, the “hERG current change (%, negative = inhibition) at 1uM” value is 6.2%.

Turning to `Cc1c(C(=O)OCC(=O)Nc2ccc(C(N)=O)cc2)cccc1[N+](=O)[O-]`, the “hERG current change (%, negative = inhibition) at 1uM” value is reported as 11%. Take `COc1cc(OC)cc(C(=O)N2CCC(C(=O)c3ccc(F)cc3)CC2)c1`: the “hERG current change (%, negative = inhibition) at 1uM” value is on record as -1.28%. In the case of `C=C(C)CNC(=O)CCc1nnc(C2(c3ccc(Cl)cc3)CCC2)o1`, the “hERG current change (%, negative = inhibition) at 1uM” value is 12.3%. With `COc1ccc(C(=O)NCCc2ccccc2F)cc1OC1CCN(C(C)=O)CC1`, the “hERG current change (%, negative = inhibition) at 1uM” value is given as 12.5%. The figure for `Cn1cccc1Cc1nnc(SCC(=O)N2CCCC2)n1CCc1ccccc1` is 10.7%.
